Experimental data as given in the supplement of paper PMC10681739.

Experiments:
ETS1 [1] = target: T1, ETS1 (UniProt P14921); experiment: ETS1 binding intensity (PBM fluorescence), ETS1 alone (arbitrary fluorescence units); higher = stronger binding; conditions: ETS1 concentration 1 nM; RUNX1 concentration 0 nM
T1 sequence: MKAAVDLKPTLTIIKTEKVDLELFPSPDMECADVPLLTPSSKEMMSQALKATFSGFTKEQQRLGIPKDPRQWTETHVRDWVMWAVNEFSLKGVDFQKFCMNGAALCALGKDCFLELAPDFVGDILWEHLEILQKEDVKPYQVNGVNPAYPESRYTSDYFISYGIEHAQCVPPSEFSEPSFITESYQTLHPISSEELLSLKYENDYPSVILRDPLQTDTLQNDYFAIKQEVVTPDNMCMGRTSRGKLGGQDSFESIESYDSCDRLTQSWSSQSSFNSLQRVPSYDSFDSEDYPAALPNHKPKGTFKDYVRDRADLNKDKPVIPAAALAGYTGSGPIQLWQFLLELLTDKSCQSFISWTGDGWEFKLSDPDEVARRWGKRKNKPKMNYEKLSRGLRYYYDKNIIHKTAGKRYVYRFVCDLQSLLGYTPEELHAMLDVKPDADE

RUNX1 [2] = target: RUNX1 (UniProt Q01196); experiment: RUNX1 binding intensity (PBM fluorescence), RUNX1 alone (arbitrary fluorescence units); higher = stronger binding; conditions: RUNX1 concentration 2 nM; ETS1 concentration 0 nM
Sequence of RUNX1 (Q01196 whole entry): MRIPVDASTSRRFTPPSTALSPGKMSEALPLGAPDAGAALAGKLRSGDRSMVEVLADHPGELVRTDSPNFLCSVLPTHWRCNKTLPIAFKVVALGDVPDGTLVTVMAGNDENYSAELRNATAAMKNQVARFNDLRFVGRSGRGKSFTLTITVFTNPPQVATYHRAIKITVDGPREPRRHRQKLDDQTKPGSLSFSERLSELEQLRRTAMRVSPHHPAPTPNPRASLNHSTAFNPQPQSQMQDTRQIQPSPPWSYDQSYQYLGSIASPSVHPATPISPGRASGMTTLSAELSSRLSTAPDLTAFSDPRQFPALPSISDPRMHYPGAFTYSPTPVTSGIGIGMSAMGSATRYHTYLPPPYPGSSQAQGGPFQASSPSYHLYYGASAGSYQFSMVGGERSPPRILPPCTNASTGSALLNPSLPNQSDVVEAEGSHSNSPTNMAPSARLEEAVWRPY
Method: (§1)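 Cooperative gcPBM on 36-bp genomic probes with neighbouring ETS1 and RUNX1 sites. Recombinant human RUNX1 (2 nM) was incubated alone or with ETS1 (25 nM) and detected with anti-RUNX1 antibody plus Alexa488 secondary. Values are medians over 4 replicate spots; the RUNX1+ETS1 data were normalised to the RUNX1-only data. The probes sit in constant array flanks that are not printed.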

ETS1 [3] = target: T1, ETS1; experiment: ETS1 binding intensity (PBM fluorescence) in presence of RUNX1, normalised to ETS1-only experiment (arbitrary fluorescence units); higher = stronger binding; conditions: ETS1 concentration 1 nM; RUNX1 concentration 25 nM
RUNX1 [4] = target: RUNX1 (UniProt Q01196); experiment: RUNX1 binding intensity (PBM fluorescence) in presence of ETS1, normalised to RUNX1-only experiment (arbitrary fluorescence units); higher = stronger binding; conditions: RUNX1 concentration 2 nM; ETS1 concentration 25 nM
Method: as §1
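For RUNX1 binding intensity (PBM fluorescence) in presence of ETS1, normalised to RUNX1-only experiment in this document: Full-length recombinant human ETS1 or RUNX1 bound to double-stranded 36-bp genomic probes on microarrays, detected by protein-specific primary antibody and Alexa488 secondary, spot fluorescence as median of four replicate spots.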
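For RUNX1 binding intensity (PBM fluorescence), RUNX1 alone in this document: Full-length recombinant human RUNX1 bound to double-stranded 36-bp genomic probes on a high-density microarray, scored as Alexa488 fluorescence per spot via anti-RUNX1 antibody, median of four replicate spots.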

Sequence	ETS1 binding intensity (ETS1 [1])	RUNX1 binding intensity (RUNX1 [2])	ETS1 binding intensity (ETS1 [3])	RUNX1 binding intensity (RUNX1 [4])
TGGTTTCTCACTGGCGGATGTGGGTGGGTCGCCTCC	4130	723	6390	1100
CTGCCCACCGGAAACGATGGCGCGAGGCCGCAGAGC	6160	728	7790	1660
GAGTCGCTTCCGCTCCCGCCCCGCTCTGTGGCGTAG	1180	748	1330	1980
TCACATCCTGTAATGGTTTGCGCATACCACAGTTCT	455	825	684	1740
GCGCGGCCAGAGAAAGGATGTGGTATAGCAGAAAGT	1260	865	4380	1040
TGTCCACCTCTACGGAAGTGCGCCGCAGTCCGCCAG	1620	792	2370	908
CAGCCGACTTCCGGGGTGGGGCTTGCTGCCGCAGAG	1760	774	1780	1730
GCACTCGGATGTTGGCCGTAGTTGTGGTTATAGTTG	464	1010	1090	1110
CGATTCCGGAGACAGGCCCCACCGTGCGGTAAACTG	550	835	810	931
GTGGGGAGAGGCAGGAAACCGCTGCCGCCGACGGGG	3550	807	4730	1030
CCGTACTTCCGCTTTACTCAGATTTTGGACCGCGGG	1810	1490	1780	3640
AAATGTGGCCGGATGCTCTGTGGGCGGGCGGCAGCT	2890	700	3770	1300
GGTCTCACCGCTCTTCCGCTTGCGGTTTCGGGGGCC	780	2320	5370	4570
TACAGCCAGGAAATGGGGAGGGTGCTGCGGGCGGCA	858	742	1680	917
ATCAAACCCCAGGATATGTTGGTTTTGTAGGTTGTC	562	874	524	629
TAAAGAAACAGGATGACTGTGGTTTACTGCGAGCAT	500	830	1000	1150
TGACTAAGACCGGAAGAAACCACAAAAACACAAAAA	2580	2700	6730	4540
TATATGCACAGGAAGTCCCTTACAACCCACTCTGTT	3900	869	3840	1130
CGAGTAGAGATAGCAGGAAGTGGTTTATTCTGAGGT	6000	784	12600	1800

Sequence	ETS1 binding intensity (ETS1 [1])	RUNX1 binding intensity (RUNX1 [2])	ETS1 binding intensity (ETS1 [3])	RUNX1 binding intensity (RUNX1 [4])
GTACTGAGTCACAGGAAACCACAAGGGAAGGGTCCC	2510	1570	4720	3070
GAAGAGGGTGGAGAAGGAAGTGGTCACACCACTTGC	1140	675	2380	929
GCTGAGGCCGGAAGAGGGTGGGGCCGCGGTGGCTAG	2170	756	3070	1260
CCCTCCTCTTTCGTTTCCTAACCGCAAATTCCATCA	487	58200	1720	53700
ACAAGAGGAAGTGAGTCTACCCATGATGCGGTCACA	707	891	4460	1440
CCTGCCGAGGAAGTCCCACGTCACTGCGGTTAGAGT	356	1670	2090	3000
AGCAGCTGCCAGAGGAAGTCTGCGGTCGGAACAGGC	1260	1410	10800	3400
TCGCCCGCCGCTTCCTGTCGCGGCGCCGCAGAGGCC	1740	821	1890	3000
GGACGCTTCCGGTGGAAGGGAGCTGTTGCGGGGCTT	1410	716	1660	1950
TGTTGTAGGGGAAGTGGTGTGTGGTATTCCTGGGGA	797	811	1690	1070
GAAACCGGAAGCGGCGGCTGTCCGCGGTGCCGGCTG	5800	717	6810	1550
CTAGCTGTGGACAGGAAACGAGTGGTTTTTGTGATC	5270	740	8040	1400
AACTTAGCTTCCGGGAAGAAGGCGAGCGGTGGGAGG	780	735	724	1400
CAACAACCGGAAGTGGGGCGGGCCGCAGTACCCGCC	14900	701	15800	3010
TCGCTTCCGGTGTCGGTTACAGACTGTGGTTGCCAT	3090	906	6190	3330
CATGCGTCACCTTCCTGTGTGGTCAGCAGTGCTTGC	383	915	468	1420
GCAGCTCTGGCAGGATGCGGTTAAATATGTATCCAC	2010	1920	12700	7800
TGTAAGTCACTTCCTGTCGTGGTCAGGTCTCCTCTC	8260	873	7730	2370
